Screening data as filed in PubChem.
An excerpt weighted towards active compounds, which were near 3.5% of everything screened.
SKN-1 inh = inhibitors of C. elegans SKN-1. C. elegans VP596 Pgst-4::GFP/RFP ratio, acrylamide-induced, 24 h. inhibition, % at 21.8 µM. 360,000 compounds, 0.49% hits;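 active means interference check ratio from 0.5 to 1.5 plus GFP to RFP signal ratio inhibition reaching or exceeding a fixed threshold, cut at about 30% in these data, passing the limit was not always enough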
CHRM1 PAM = potentiates human M1 receptor response to acetylcholine; activation, % at 3 µM; AID 588819; CHO-K1 hM1, Fluo-8 calcium fluorescence, ACh EC20; 0% = ACh EC20, 100% = maximal ACh; P11229; 360,000 compounds, 0.088% hits; in the data active means activation above about 19%, passing the limit was not always enough
Target sequence (P11229 whole entry, looked up): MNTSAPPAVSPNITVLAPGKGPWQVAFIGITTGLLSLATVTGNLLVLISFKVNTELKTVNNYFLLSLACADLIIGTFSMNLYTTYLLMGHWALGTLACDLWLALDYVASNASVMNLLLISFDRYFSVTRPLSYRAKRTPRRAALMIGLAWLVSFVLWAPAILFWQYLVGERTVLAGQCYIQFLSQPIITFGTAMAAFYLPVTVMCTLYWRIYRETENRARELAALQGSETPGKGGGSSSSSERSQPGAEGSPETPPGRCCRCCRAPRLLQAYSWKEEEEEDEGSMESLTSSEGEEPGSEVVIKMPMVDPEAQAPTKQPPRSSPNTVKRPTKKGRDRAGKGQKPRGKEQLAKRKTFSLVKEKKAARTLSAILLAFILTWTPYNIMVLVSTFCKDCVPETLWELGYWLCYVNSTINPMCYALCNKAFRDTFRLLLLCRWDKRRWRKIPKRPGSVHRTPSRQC
CHRM1 antagonist = blocks human M1 muscarinic receptor; CHO-K1 hM1, Fluo-8 calcium fluorescence, ACh EC80 antagonist; inhibition, % at 3 µM; 360,000 compounds, 1.3% hits;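 active means percent inhibition above its own plate's cutoff, namely the mean of that plate's compound wells plus 3 SD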;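 further: peak over basal fluorescence ratio during 140 s after agonist addition; 0% = ACh EC80 plus DMSO and 100% = DMSO alone without agonist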
CHRM1 agonist = activates human CHRM1 receptor | 360,000 compounds, 0.33% hits | AID 588814 | activation, % at 3 µM | CHO-K1 hM1, Fluo-8 calcium fluorescence, agonist mode; 0% DMSO, 100% acetylcholine EC100 | P11229;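 active means activation above the run's mean compound activation plus 3 SD, cut at about 16% in these data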;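 further: peak over basal fluorescence ratio within a 140 s kinetic read after compound addition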
Myeloid diff 2 = promotes myeloid progenitor differentiation | calls only at 10 µM | AID 624256 | 360,000 compounds, 1% hits | ER-HoxA9 myeloid progenitors, lysozyme-GFP differentiation, flow cytometry;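 active means normalized GFP-positive differentiation at or above the plate's own cutoff, the solvent-only control mean plus 3 SD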;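 further: cells exposed to compound for four days before flow analysis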
ATG4B inh = inhibitors of human ATG4B cysteine protease; ATG4B cleavage of LC3-PLA2, NBD-HPC fluorescence, 1 h; inhibition, % at 8.33 µM; 340,000 compounds, 0.51% hits; in the data active means inhibition above about 40%
Starred values were filed as active, the others as inactive; i = inactive; u = inconclusive; x = no result given; + = active, no number.

SMILES | SKN-1 inh | CHRM1 PAM | CHRM1 antagonist | CHRM1 agonist | Myeloid diff 2 | ATG4B inh
CC1(C)Cc2c(cnn2-c2ccccc2)C(NC(=O)CCN2CCCCO2)C1 (stereo not drawn) | 11.8 | 6.4 | -13.4 | -1.9 | i | -13.3
CN1C(=O)/C(=C/c2ccccc2OCc2cccc(F)c2)N(C)C1=S | 6.2 | -21.8 | 99.6* | -4.8 | i | 3.9
CC1CCN(CCOc2ccc(C(=O)c3ccccc3)cc2)CC1 | 1.8 | -29.0 | 63.7* | -8.6 | i | -7.1
Fc1ccc(-n2nnc(-c3cccnc3Cl)n2)cc1 | 67.8* | 9.2 | -8.8 | -5.8 | i | 2.2
CCOC(=O)C1CCCN(CCCc2ccccc2)C1 (stereo not drawn) | 0.2 | -6.8 | 8.3 | -9.9 | i | -13.9
O=C(NCCCN1CCCC1=O)c1ccccc1OCc1ccc(Cl)cc1Cl | -6.3 | 16.1 | -12.6 | 3.6 | i | -8.4
CCOc1cc(/C=C/C(=O)c2ccc(OC)c(CN3CCOCC3)c2)cc(Br)c1O | 13.2 | -2.5 | -3.3 | 0.4 | u | -17.6
Cc1nnsc1C(=O)N1CCCC(C)(C(=O)NS(=O)(=O)C2CC2)C1 (stereo not drawn) | -3.4 | 6.3 | -3.1 | 0.9 | i | x
COC(=O)NNC(=O)COc1ccc(Br)c(C)c1 | 5.0 | 8.9 | -7.7 | 1.6 | i | 3.1
O=C(CCNC(=O)c1ccc(Br)cc1)Nc1ccccc1N1CCCC1 | 2.2 | -2.6 | 2.5 | -4.0 | i | -1.2
Fc1cccc(Cl)c1C1SCc2nc3ccccc3n21 (stereo not drawn) | -4.6 | 14.7 | -8.5 | 6.3 | i | x
O=C(O)c1ccccc1N/N=C/C1=C(N2CCOCC2)C(=C\c2ccccc2)/CC1 | -6.0 | 12.5 | -39.1 | 0.9 | i | 2.1
CCC(NC(=O)c1ccccc1NC(=O)c1ccco1)C(=O)NNC(=O)c1ccncc1 (stereo not drawn) | -5.8 | 8.8 | -3.3 | 0.4 | i | 2.4
O=C(CSc1cn(Cc2cccc(F)c2)c2ccccc12)NCc1ccc(F)cc1 | -1.1 | -13.1 | 31.0* | -4.7 | i | -9.6
Brc1ccsc1-c1csc(-c2ccncc2)n1 | 39.8* | 0.5 | -13.1 | -8.3 | i | -1.5
COc1cccc(CN2CCCC(C(=O)c3ccc4c(c3)OCO4)C2)c1O (stereo not drawn) | -3.4 | -23.9 | 40.7* | -7.5 | i | 2.5
CCOC(=O)N1CCN(Cc2nc3ccc([N+](=O)[O-])cc3c(=O)n2-c2ccccc2F)CC1 | -6.5 | -6.2 | 23.0 | 2.3 | i | -2.8
O=C(Nc1ccc2c(c1)CN(Cc1ccco1)CC2)C1CCCO1 (stereo not drawn) | 37.3* | -2.4 | 4.6 | -6.2 | i | 21.0
Cc1ccc(NC(=O)C2(C)CCN2C(=O)C2CCCCC2)cc1C (stereo not drawn) | 13.1 | -1.5 | -6.5 | -4.8 | i | x
C/C(CC(=O)Nc1cc(C)ccn1)=N\NC(=O)c1cccc(F)c1 | -14.2 | 8.6 | 7.4 | 5.1 | + | 3.9
COc1ccc(NC(=O)C2CC(c3ccccc3O)=NO2)cc1OC (stereo not drawn) | 14.0 | 6.8 | -8.9 | 0.8 | i | 3.9
CC(=O)Nc1ccc(OCCC[n+]2ccccc2)cc1 | 3.4 | -5.8 | 17.2 | -3.2 | i | -5.7
CCCC(=O)NC(c1ccco1)c1cc([N+](=O)[O-])c2cccnc2c1O (stereo not drawn) | -5.3 | 13.4 | -9.5 | -5.2 | + | 7.3
COc1ccc(CNC(=O)CN(Cc2ccc(Cl)cc2)S(=O)(=O)c2ccccc2)cc1 | -12.1 | -4.1 | 2.1 | -4.8 | + | -23.2
Cc1cccc(C)c1NC(=O)CN(Cc1ccccc1)Cc1ccccc1 | 8.5 | 1.8 | -24.1 | 18.1* | i | x
SMILES | SKN-1 inh | CHRM1 PAM | CHRM1 antagonist | CHRM1 agonist | Myeloid diff 2 | ATG4B inh
N#CC1=C(N)Oc2cc(O)c(Cl)cc2C1c1ccccc1F (stereo not drawn) | -6.6 | -14.6 | 20.2 | 25.8* | i | -3.7
CSc1nc(C)c(C(=O)C[n+]2ccccc2C)cc1C#N | -7.9 | -19.2 | 39.9* | -6.2 | i | -6.9
CCOc1ccc(S(=O)(=O)N2CCCCC2)cc1NC(=O)CN1C(=O)NC(CC)(c2ccccc2)C1=O (stereo not drawn) | 1.8 | 5.5 | -10.9 | -1.6 | i | -14.5
Cn1nc(C(F)(F)F)c(/C=N/OC(=O)c2ccccc2Cl)c1SCc1ccccc1Cl | 2.4 | -27.7 | 33.0* | -6.6 | i | 2.0
COCCOc1ccc(C(F)(F)F)cc1NC(=O)COC(=O)Cc1c[nH]c2ccccc12 | -1.9 | 8.2 | -10.6 | -1.6 | i | -13.2
CN(C(=O)c1ccc(NC(=O)Cc2ccc(NC(=O)C3CCN(C(=O)C4CCCC4)CC3)cc2)cc1)C1CCCC1 | 0.0 | 5.5 | -10.7 | -4.4 | i | -4.9
COc1ccc(-c2nnc(NC(=O)C(C)C)s2)c(OC)c1 | 13.0 | -10.1 | 38.7* | -1.2 | i | -4.0
CC1CCN(CCCCOc2cccc(C(C)C)c2)CC1 | -8.2 | -31.1 | 70.2* | -5.3 | i | 2.3
COc1ccc(-c2cc(N3C(=O)Nc4ccccc4N3O)n[nH]2)c(OC)c1 | 4.0 | 6.6 | -4.2 | -5.2 | i | 7.6
Clc1ccc(-c2nnc(-c3ccccc3)o2)cn1 | 41.7* | 1.7 | -1.0 | -4.7 | i | 1.4
CC(OC(=O)c1ccncc1)C(=O)NC1CCCC1 (stereo not drawn) | 0.5 | 9.7 | -4.5 | -1.0 | i | -3.9
C=CCc1cc(Cl)ccc1OCCn1ccnc1 | 13.6 | -8.0 | 5.8 | -7.2 | + | -1.1
CC1C(=O)N2CCCc3cc(NC(=O)C(=O)NCCN4CCOCC4)cc1c32 (stereo not drawn) | -8.8 | -13.8 | 36.6* | -1.2 | i | -4.6
CC(C)c1ccc(NC(=O)c2ccc(NS(C)(=O)=O)cc2)cc1 | -0.7 | -1.9 | 8.0 | -14.4 | + | -4.7
Cc1nn(CC(=O)Nc2ccc3c(c2)nc(CCN2CCCCC2)n3C)c(=O)c2ccccc12 | -0.7 | -21.4 | 40.4* | -6.8 | i | -2.2
O=C(Nc1nc2c(F)c(F)c(F)cc2s1)c1ccco1 | 13.4 | 3.5 | -0.5 | -0.5 | i | 0.4
Cc1c(C)c2ccc(O[C@@H]3O[C@H](CO)[C@H](O)[C@H](O)[C@H]3O)cc2oc1=O | 5.0 | -7.7 | 18.7 | -6.2 | + | -0.1
CC1(C(=O)NS(=O)(=O)c2ccc(Cl)cc2)CCN1C(=O)Cc1ccc(Cl)cc1Cl (stereo not drawn) | 5.5 | 3.4 | 2.1 | -2.9 | i | x
Cc1ccc(O)c(NC(=O)c2cccc(S(=O)(=O)N3CCCCC3)c2)c1 | 15.5 | -0.1 | -10.9 | -0.5 | + | -6.5
Cc1csc2ncnc(N3CCN(C(=O)Nc4ccc(OC(F)(F)F)cc4)CC3)c12 | 2.9 | -7.5 | 12.1 | -1.8 | i | 6.2
CCOC(=O)C1(CCOC)CCN(Cc2cccc(OCc3ccccc3)c2)CC1 | 1.7 | -5.3 | -9.8 | -8.7 | i | 10.6
CC(C)(C)c1ccc(NC(=O)Nc2ccc3ccccc3n2)cc1 | 8.3 | 5.3 | -7.1 | -0.7 | i | 1.1
